Rows were chosen to be rich in hits. Some 6.6% of all compounds tested hit in one or more screens of this group.
MCF10A rereplic = induces DNA re-replication in MCF 10a normal breast cells; MCF 10A DNA re-replication, Hoechst nuclear intensity, 48 h; Potency, µM (top dose mostly 46.1 µM), hits mostly activators; actives 2.9% (n = 350,000); AID 624296; note: nearly all actives have a fitted effect of over 50% in size
TSG101-PTAP inh = blocks PTAP/TSG101 interaction to inhibit HIV-1 budding | Fluorescence polarization, FITC-PTAP peptide / Tsg101 binding | Potency, µM (highest dose often 115 µM), most hits filed as inhibitors | 340,000 tested, under 10 active; active = well fitted inhibition curve with a large enough effect in the main read-out, with a control signal flat, not every such curve was filed as active; inconclusive = small, poorly fitted or top-dose-only effect, or effect the other way, or a change in a side signal; inactive = no such curve, though single readings can be large or run the other way
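Fluorescence polarization binding of Tsg101 binding domain (10 uM final) to FITC-labeled PTAP peptide (50 nM final) in HEPES pH 7.5 buffer with NaCl, Tween 20, EDTA, TCEP. Compounds added before peptide; binding 20 min at RT.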
SW480 rereplic = DNA re-replication induction in SW480 cells; SW480 DNA re-replication, Hoechst DNA content imaging, 48 h; Potency, µM (doses to about 46.1 µM), most hits filed as activators; actives 1.8% (n = 340,000); note: nearly all actives have a fitted effect of over 55% in size
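250 cells/well; 23 nL cpd via pin tool; 48 hr, 37 C, 5% CO2; Hoechst 40 min; imager read of total nuclear intensity, ex 405/em 500-530 nm.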
KB-V1 cytotox = KB-V1 MDR subline cytotoxicity; KB-V1 MDR cells viability, CellTiter-Glo, 72 h; Potency, µM (series often up to 46.1 µM), usual class: cytotoxic; actives 3.4% (n = 400,000); AID 1347076; note: nearly all actives have a fitted effect of over 60% in size
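Drug-selected KB-V1 cells, grown in DMEM lacking phenol red with 10% FBS, receive compound titrations; after three days at 37 degrees C, surviving cell ATP is quantified by CellTiter-Glo luminescence and responses normalized and curve-fitted.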
RGS4 inh = blocks human RGS4-accelerated GTP hydrolysis | Transcreener GDP fluorescence polarization, RGS4-accelerated GTP hydrolysis | P49798 | Potency, µM (top dose mostly 114 µM), hits mostly inhibitors | AID 504845 | actives 0.039% (n = 390,000); note: nearly all actives have a fitted effect of over 75% in size
Target sequence (P49798 whole entry, looked up): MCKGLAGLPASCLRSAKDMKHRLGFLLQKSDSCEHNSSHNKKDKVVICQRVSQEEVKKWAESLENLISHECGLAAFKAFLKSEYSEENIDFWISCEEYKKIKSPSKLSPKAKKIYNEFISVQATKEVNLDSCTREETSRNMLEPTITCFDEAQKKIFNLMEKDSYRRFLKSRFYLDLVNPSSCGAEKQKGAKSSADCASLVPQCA
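MLSMR compounds (23 nl, pin-transferred) preincubated 10 min at room temperature with a 500nM (2x) first reagent, then RGS4 at 900nM (2x) plus Transcreener GDP mix added; fluorescence polarization (620/688 nm) read before and after 90 min at 30 °C.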
KB-3-1 cytotox = kills parental KB-3-1 adenocarcinoma cells. AID 1347075. KB-3-1 viability, CellTiter-Glo ATP luminescence, 72 h. Potency, µM (highest dose often 46.1 µM), hits mostly cytotoxic. actives 1.4% (n = 400,000); note: nearly all actives have a fitted effect of over 60% in size
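Luminescent ATP read-out (CellTiter-Glo) measures survival of drug-naive KB-3-1 cells after 72 h compound exposure at 37 °C. Titration series was screened from lowest to highest concentration, with DMSO vehicle plates as background controls.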
Numbers stand for hits; 0 = inactive; ? = inconclusive; - = no result shown; [ ] = dose if it differs, or a comment. Unless noted, calls come from the whole dose curve; as a rule, active = well fitted curve in the direction sought with a large enough effect; inconclusive = small, poorly fitted or top-dose-only effect, or another doubt; inactive = no such curve, though single readings can be large; an effect the other way counts as inactive or inconclusive.

SMILES	MCF10A rereplic	TSG101-PTAP inh	SW480 rereplic	KB-V1 cytotox	RGS4 inh	KB-3-1 cytotox
COc1cc(C(=O)N/N=C/c2ccc3c(c2)c2ccccc2n3C)ccc1O	13µM	0	?	?	0	?
COc1ccc(-n2cc(CNC3CCN(C)CC3)c(-c3cccc(F)c3)n2)cc1	21µM	0	0[1.84 µM]	0	0	?
CC1CN(c2ccc([N+](=O)[O-])c(NCCOc3ccccc3)c2)CC(C)N1 (stereo unspecified)	0	0	0	?	0	0
O=C(CCCN1CCN(c2ccccc2)CC1)c1ccc(F)cc1	-	-	-	0	-	0
N#CCc1cc2ccc3cccc4ccc(c1)c2c34	0	0	0	7.31µM	0	?
C/C(=N\NC(=O)Cc1ccc(Cl)cc1)c1ccccc1O	0	0	15µM	?	0	?
COc1ccc(NS(=O)(=O)c2ccccc2C(=O)O)cc1	-	-	-	0	-	?
O=[N+]([O-])c1ccc(CSc2nc3ccccc3[nH]2)cc1	0	0	0	20.6µM	0	0
CCN(CC)CCNC(=O)c1ccc(NC(=O)C2CCN(c3ncnc4sc(C)c(C)c34)CC2)cc1	?	0	21µM	0	0	0
COc1ccccc1NC(=O)c1cnc(SCC(=O)N2CCOCC2)n(C)c1=O	-	-	-	0	0	0
Cc1onc(-c2ccccc2Cl)c1C(=O)N/N=C(\N)COc1ccc(Cl)cc1	0	0	0	14.6µM	0	?
O=C(Nc1ccncc1)c1cccc2ccccc12	0	0	18.4µM	?	0	0
Cc1cc(=O)oc2cc(OCCc3ccccc3)ccc12	0	0	0	0	0	21µM
COC(=O)[C@@]1(Cc2ccccc2)[C@@H]2C(=CC(=O)[C@H]2CC(=O)C(=O)N(C)C)CN1C(=O)c1ccccc1	26µM	0	?	0	0	21µM
NC(=O)CCC1NC(=O)C(Cc2ccccc2)NC(=O)C(Cc2ccc(O)cc2)NC(=O)CCSSCC(C(=O)N2CCCC2C(=O)NC(CCCN=C(N)N)C(=O)NCC(N)=O)NC(=O)C(CC(N)=O)NC1=O (stereo unspecified)	0	-	?	-	-	-
COc1ccccc1CNC(=O)c1cc2c(=O)oc3ccc(C)cc3c2s1	-	-	-	0	0	0
CCOc1ncccc1C(=O)NCc1ccc(OC)cc1	?	0	8.2µM	13µM	0	14.6µM
COc1ccc(-c2nc(CSCC(=O)NCc3ccco3)c(C)o2)cc1	0	0	0	13µM	0	0
Cc1ccn2c(=O)c(C(=O)NCCc3ccc(S(N)(=O)=O)cc3)c(O)nc2c1	-	-	-	0	0	0
Cc1cccc(NC(=O)c2ccc(Cn3nc(N4CCN(c5ccccc5)CC4)ccc3=O)o2)c1C	-	-	-	?	0	0
COc1ccc(-c2nc3sc(CCNC(=O)C(=O)Nc4ccccc4C#N)c(C)n3n2)cc1	-	-	-	-	0	-
COc1cc(/C=C/c2ccc3cccc(OC)c3n2)c(O)c([N+](=O)[O-])c1	0	0	0	0	0	?
Cc1ccc(C)c(NC(=S)Nc2cccc3cnccc23)c1	?	0	13µM	?	?	?
O=C(Nc1nc([C@@H]2O[C@H](CO)[C@@H](O)[C@H](O)[C@H]2O)cs1)NC(c1ccccc1)c1ccccc1	-	-	-	0	-	18µM
Cc1ccc(N2C(=O)C(CC(=O)Nc3ccc(F)cc3)N(CCC3=CCCCC3)C2=O)cc1 (stereo unspecified)	-	-	-	?	0	?
SMILES	MCF10A rereplic	TSG101-PTAP inh	SW480 rereplic	KB-V1 cytotox	RGS4 inh	KB-3-1 cytotox
Oc1c(C(c2ccccc2)N2CCOCC2)sc2nc(-c3ccco3)nn12 (stereo unspecified)	-	-	-	-	0	-
Cc1sc2ncnc(NCc3ccccc3)c2c1C	0	0	0	?	0	23.1µM
CCCN1CCc2c(sc(NC(=O)c3ccc(S(=O)(=O)N4CCN(C(=O)OCC)CC4)cc3)c2C(N)=O)C1	?	?	21µM	0	?	0
Cc1ccc(Nc2nc(-c3ccc(O)c(O)c3)cs2)nc1	?	0	?	0	0	?
CCCN1CCN(CCNC(=O)Nc2ccc(OC)cc2OC)CC1	-	-	-	0	0	0
COCCCNc1oc(-c2cccs2)nc1S(=O)(=O)c1ccc(C)cc1	0	0	0	15µM	0	0
O=C(N/N=C/c1ccc2c(c1)OCO2)c1cc(-c2ccncc2)nc2ccccc12	5.8µM	0	16µM	0	?	5.8µM

Source: PubChem
